Whole data set: some 140,000 sequences, median “enrichment ratio after two sorts for PhoP signalling” near 0, cut for the highest 2% near 11. This is one part of a sample in which the highest values are shown more often than they occur.
B1: PhoQ; a variant is named by its letters at X, in order, P23837 (parent)
chain: MKKLLRLFFPLSLRVRFLLATAAVVLVLSLAYGMVALIGYSVSFDKTTFRLLRGESNLFYTLAKWENNKLHVELPENIDKQSPTMTLIYDENGQLLWAQRDVPWLMKMIQPDWLKSNGFHEIEADVNDTSLLLSGDHSIQQQLQEVREDDDDAEMTHSVAVNVYPATSRMPKLTIVVVDTIPVELKSSYMVWSWFIYVLSANLLLVIPLLWVAAWWSLRPIEALAKEVRELEEHNRELLNPATTRELTSLVRNLNRLLKSERERYDKYRTTLTDLTHSLKTPLXXLQXXLRSLRSEKMSVSDAEPVMLEQISRISQQIGYYLHRASMRGGTLLSRELHPVAPLLDNLTSALNKVYQRKGVNISLDISPEISFVGEQNDFVEVMGNVLDNACKYCLEFVEISARQTDEHLYIVVEDDGPGIPLSKREVIFDRGQRVDTLRPGQGVGLAVAREITEQYEGKIVAGESMLGGARMEVIFGRQHSAPKDE

Variants of: B1
Assay: enrichment ratio after two sorts for PhoP signalling (ratio (wild type AVST 3.29)); higher = more functional
Conditions: with PhoP (E. coli)

Row | Variant | enrichment ratio
1 | VAFK | ≤ 0.25
2 | MYIN | ≤ 0.25
3 | EPPF | ≤ 0.25
4 | IMLD | ≤ 0.25
5 | AQCC | 32.6
6 | TKNM | 31.9
7 | HKNM | ≤ 0.25
8 | NQCC | ≤ 0.25
9 | EQCC | ≤ 0.25
10 | KKNM | ≤ 0.25
11 | TTTA | 5.71
12 | YTTI | ≤ 0.25
13 | GVTI | 4.7
14 | GTTI | 13.5
15 | ITTI | ≤ 0.25
16 | TTTI | 22.1
17 | PPTP | ≤ 0.25
18 | GQSI | ≤ 0.25
19 | GGSI | 12.3
20 | TGSI | 19.6
21 | GSSK | ≤ 0.25
22 | NISI | ≤ 0.25
23 | GSTG | ≤ 0.25
24 | RGSI | ≤ 0.25
25 | GSSI | 14.1
26 | NGSI | ≤ 0.25

Row | Variant | enrichment ratio
27 | MYCI | ≤ 0.25
28 | LDCF | ≤ 0.25
29 | DHSM | ≤ 0.25
30 | GYII | 0.285
31 | YTII | ≤ 0.25
32 | GCII | 18.2
33 | GGII | 1.19
34 | GTII | 13.8
35 | GNII | 8.44
36 | TMNM | 35
37 | KMAM | ≤ 0.25
38 | NMAK | ≤ 0.25
39 | TMAN | 18.9
40 | KMAN | ≤ 0.25
41 | TMAK | 16.1
42 | TMIM | ≤ 0.25
43 | TMPM | ≤ 0.25
44 | DMAN | ≤ 0.25
45 | KMNM | ≤ 0.25
46 | TMAM | 26.9
47 | HAAK | ≤ 0.25
48 | HYTR | ≤ 0.25
49 | LWGW | ≤ 0.25
50 | NTYY | ≤ 0.25
51 | YIFC | ≤ 0.25
52 | CVCM | ≤ 0.25

Row | Variant | enrichment ratio
53 | TMGM | 3.21
54 | TMTM | 17.1
55 | TMWM | ≤ 0.25
56 | TWYG | ≤ 0.25
57 | FFGF | ≤ 0.25
58 | QIGF | 12.5
59 | QPGF | ≤ 0.25
60 | QIHF | ≤ 0.25
61 | QEGF | ≤ 0.25
62 | QGFA | 1.27
63 | QGFF | 13.9
64 | FFFF | ≤ 0.25
65 | QGGF | 18.4
66 | LRWS | ≤ 0.25
67 | ITEW | ≤ 0.25
68 | ELKD | ≤ 0.25
69 | HCGH | ≤ 0.25
70 | NAPY | ≤ 0.25
71 | CITI | ≤ 0.25
72 | CIFA | ≤ 0.25
73 | CIMV | 12.9
74 | CITA | 12.4
75 | CICV | 0.57
76 | CIWI | ≤ 0.25
77 | TNDF | ≤ 0.25
78 | YDRL | ≤ 0.25

Row | Variant | enrichment ratio
79 | VIWT | ≤ 0.25
80 | WDYR | ≤ 0.25
81 | GTGM | 6.32
82 | GDCG | ≤ 0.25
83 | RIRE | ≤ 0.25
84 | QSYL | 13.9
85 | KSYL | ≤ 0.25
86 | QTGM | 12
87 | QTDS | 8.33
88 | QTGD | ≤ 0.25
89 | QTDH | 29.3
90 | QTNY | 17.5
91 | QGDH | ≤ 0.25
92 | QTPM | ≤ 0.25
93 | QTNS | 0.432
94 | QEYL | 1.39
95 | QTNL | 10.8
96 | DLEK | ≤ 0.25
97 | IPTS | ≤ 0.25
98 | VIYV | ≤ 0.25
99 | KMFH | ≤ 0.25
100 | KSEQ | ≤ 0.25
101 | TVLM | 0.847
102 | KYWW | ≤ 0.25
103 | KESK | ≤ 0.25
104 | KVEK | ≤ 0.25

Row | Variant | enrichment ratio
105 | KTHS | 0.436
106 | VEPK | ≤ 0.25
107 | FDYL | ≤ 0.25
108 | QTRL | ≤ 0.25
109 | QTYL | 12.8
110 | QGWL | 2.29
111 | QTHF | 3.14
112 | QTPA | ≤ 0.25
113 | QTWL | 21.9
114 | QTYI | 12.9
115 | QGYL | 9.62
116 | PSTY | ≤ 0.25
117 | DPTW | ≤ 0.25
118 | RMLN | ≤ 0.25
119 | HIRM | ≤ 0.25
120 | IACT | ≤ 0.25
121 | KYCT | ≤ 0.25
122 | SACT | 14
123 | SRCT | ≤ 0.25
124 | WLCT | ≤ 0.25
125 | PLCT | ≤ 0.25
126 | SECT | 24.6
127 | SLCT | 19.2
128 | TECT | 5.22
129 | HEHS | ≤ 0.25
130 | NPLN | ≤ 0.25

Row | Variant | enrichment ratio
131 | KDNG | ≤ 0.25
132 | TGQY | 5.59
133 | SYEM | ≤ 0.25
134 | LFDK | ≤ 0.25
135 | LFMM | ≤ 0.25
136 | YGQR | ≤ 0.25
137 | GEGD | ≤ 0.25
138 | GEAY | 23.4
139 | GEYI | ≤ 0.25
140 | GEAT | 14.1
141 | GEAS | 9.56
142 | GEYT | 0.289
143 | GNTT | 2.98
144 | GENY | ≤ 0.25
145 | GETT | 16.2
146 | GELT | 11.2
147 | GEAA | 11.4
148 | GETA | ≤ 0.25
149 | MCVP | ≤ 0.25
150 | LYDV | ≤ 0.25
151 | WERP | ≤ 0.25
152 | FGLD | ≤ 0.25
153 | WHSD | ≤ 0.25
154 | PARG | ≤ 0.25
155 | SKNV | ≤ 0.25
